PubChem BioAssay AID1159580 (chemical genetic matrix, 2015)
The campaign covered roughly 5,500 compounds. About 2,000 (36%) were called active. About 18% were inconclusive and are not listed. Cut-off read from the data, not from the text of the source: active = normalized growth mostly below about 0.91 (no sharp cut-off); inconclusive = no clear call, values can overlap the other calls; inactive = mostly above about 0.92. The list shows a part of the results.

Test: chemical genetic growth profiling, strain panel (AID 1159580);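 note: tested at 20 µM; growth read once vehicle control cultures reached saturation at 30 °C; 1 = growth at the plate median or of vehicle wells; lower values mean less growth of the strain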
Settings: S. cerevisiae deletion strains, growth OD
[1] = locus YHR030C, strain SLT2, active compounds read low
[2] = locus YHR079C, strain IRE1, active compounds read low
[3] = locus YJL095W, strain BCK1, active compounds read low
[4] = locus YJR066W, strain TOR1, active compounds read low
[5] = locus YLR113W, strain HOG1, active compounds read low
[6] = locus YNL183C, strain NPR1, active compounds read low
[7] = locus YOR231W, strain MKK1, active compounds read low
[8] = locus YPL256C, strain CLN2, active compounds read low

Measured: normalized growth

CCC(CO)NC(=O)C1C=C2c3cccc4c3c(cn4C)CC2N(C)C1 (stereo unspecified)
inactive: locus YAL013W, strain DEP1, active compounds read low 0.988 | locus YAL040C, strain CLN3, active compounds read low 1.08 | locus YCL061C, strain MRC1 (second series), active compounds read low 0.999 | locus YDR150W, strain NUM1, active compounds read low 1 | locus YDR363W, strain ESC2, active compounds read low 0.972 | locus YER002W, strain NOP16, active compounds read low 0.998 | locus YGR078C, strain PAC10, active compounds read low 1 | locus YGR229C, strain SMI1, active compounds read low 0.999 | locus YMR263W, strain SAP30, active compounds read low 0.994 | locus YMR307W, strain GAS1, active compounds read low 0.962 | locus YNL128W, strain TEP1, active compounds read low 1.02 | locus YNL153C, strain GIM3, active compounds read low 1 | locus YNL175C, strain NOP13, active compounds read low 0.987 | locus YNL197C, strain WHI3, active compounds read low 1.02 | locus YNL224C, strain SQS1, active compounds read low 1 | locus YNL322C, strain KRE1, active compounds read low 0.989 | locus YOR083W, strain WHI5 (second series), active compounds read low 0.988 | locus YPL055C, strain LGE1, active compounds read low 0.997 | locus YPL241C, strain CIN2, active compounds read low 1

Nc1ccc(S(=O)(=O)O)cc1
inactive: [1] 0.992 | [2] 0.987 | [3] 0.998 | [4] 0.966 | [5] 0.976 | [6] 0.939 | [7] 1.01 | [8] 0.97

CC[C@]1(O)CC2CN(CCc3c([nH]c4ccccc34)[C@@](C(=O)OC)(c3cc4c(cc3OC)N(C=O)[C@H]3[C@@](O)(C(=O)OC)[C@H](OC(C)=O)[C@]5(CC)C=CCN6CC[C@]43[C@@H]65)C2)C1 (stereo partly specified)
inactive: locus YAL021C, strain ccr4, active compounds read low 1 | locus YAL026C, strain drs2, active compounds read low 0.984 | locus YAL030W, strain snc1, active compounds read low 0.993 | locus YBL061C, strain skt5, active compounds read low 1 | locus YBR009C, strain hhf1, active compounds read low 0.988 | locus YBR023C, strain chs3, active compounds read low 0.999 | locus YBR171W, strain sec66, active compounds read low 0.978 | locus YBR231C, strain swc5, active compounds read low 1.01 | locus YBR279W, strain paf1, active compounds read low 0.989 | locus YCL011C, strain gbp2, active compounds read low 1.01 | locus YCL016C, strain dcc1, active compounds read low 1.03 | locus YCL061C, strain MRC1, active compounds read low 0.971 | locus YCL069W, strain vba3, active compounds read low 0.968 | locus YCR088W, strain abp1, active compounds read low 0.986 | locus YDL005C, strain med2, active compounds read low 0.985 | locus YDL040C, strain nat1, active compounds read low 0.988 | locus YDR001C, strain nth1, active compounds read low 1 | locus YDR069C, strain doa4, active compounds read low 0.984 | locus YDR137W, strain rgp1, active compounds read low 0.989 | locus YDR159W, strain sac3, active compounds read low 0.994 | locus YDR195W, strain ref2 0.978 | locus YDR297W, strain sur2, active compounds read low 0.982 | locus YDR334W, strain swr1, active compounds read low 0.937 | locus YDR335W, strain msn5, active compounds read low 0.977 | locus YDR392W, strain spt3, active compounds read low 0.987 | locus YEL003W, strain gim4, active compounds read low 0.972 | locus YEL037C, strain rad23, active compounds read low 0.981 | locus YEL061C, strain CIN8 (second series), active compounds read low 0.968 | locus YER015W, strain faa2, active compounds read low 0.997 | locus YER016W, strain bim1, active compounds read low 0.989 | locus YER111C, strain swi4, active compounds read low 0.989 | locus YER155C, strain BEM2 (second series), active compounds read low 0.962 | locus YFR010W, strain ubp6, active compounds read low 0.94 | locus YGL167C, strain pmr1, active compounds read low 0.972 | locus YGL173C, strain kem1, active compounds read low 0.996 | locus YGL227W, strain vid30, active compounds read low 0.985 | locus YGL240W, strain doc1, active compounds read low 0.966 | locus YGL253W, strain hxk2, active compounds read low 1.02 | locus YHR013C, strain ard1, active compounds read low 1 | locus YHR027C, strain rpn1, active compounds read low 0.992 | [1] 0.972 | [2] 0.97 | locus YHR142W, strain chs7, active compounds read low 1.04 | locus YJL092W, strain hpr5, active compounds read low 0.973 | locus YJL095W, strain BCK1 (second series), active compounds read low 0.988 | [3] 0.958 | locus YJL115W, strain asf1, active compounds read low 0.981 | locus YJL129C, strain trk1, active compounds read low 1.01 | locus YJL154C, strain vps35, active compounds read low 0.972 | locus YJL164C, strain tpk1, active compounds read low 0.986 | locus YJL166W, strain qcr8, active compounds read low 0.998 | [4] 0.939 | locus YKL160W, strain elf1, active compounds read low 1.03 | locus YKR026C, strain gcn3, active compounds read low 0.982 | locus YKR091W, strain srl3, active compounds read low 0.999 | locus YLL001W, strain dnm1, active compounds read low 1.01 | locus YLL026W, active compounds read low 0.992 | locus YLL041C, strain sdh2, active compounds read low 0.992 | locus YLR027C, strain aat2, active compounds read low 0.991 | [5] 0.936 | locus YLR221C, strain rsa3, active compounds read low 0.981 | locus YLR258W, strain gsy2, active compounds read low 0.994 | locus YLR262C, strain YPT6 (second series), active compounds read low 0.954 | locus YLR320W, strain mms22, active compounds read low 0.985 | locus YLR342W, strain FKS1, active compounds read low 0.984 | locus YLR357W, strain rsc2, active compounds read low 0.92 | locus YLR370C, strain arc18, active compounds read low 1.01 | locus YLR384C, strain iki3, active compounds read low 1.01 | locus YML120C, strain ndi1, active compounds read low 0.964 | locus YMR058W, strain fet3, active compounds read low 0.982 | locus YMR125W, strain sto1, active compounds read low 0.926 | locus YMR129W, active compounds read low 0.994 | locus YMR205C, strain PFK2, active compounds read low 1.01 | locus YMR231W, strain pep5, active compounds read low 0.986 | locus YNL071W, strain lat1, active compounds read low 0.973 | [6] 0.933 | locus YNL209W, strain ssb2, active compounds read low 1 | locus YNL248C, strain rpa49, active compounds read low 0.991 | locus YNL322C, strain KRE1 (second series), active compounds read low 0.975 | locus YNR049C, strain mso1, active compounds read low 0.975 | locus YOR001W, strain rrp6, active compounds read low 0.945 | locus YOR070C, strain gyp1, active compounds read low 0.999 | locus YOR080W, strain dia2, active compounds read low 0.996 | locus YOR083W, strain WHI5, active compounds read low 1.01 | locus YOR106W, strain vam3, active compounds read low 0.998 | [7] 0.964 | locus YOR265W, strain rbl2, active compounds read low 0.989 | locus YOR270C, strain vph1, active compounds read low 1.04 | locus YOR290C, strain snf2, active compounds read low 1.02 | locus YPL051W, strain arl3, active compounds read low 1.01 | locus YPL078C, strain atp4, active compounds read low 1.04 | locus YPL106C, strain sse1, active compounds read low 0.953 | locus YPL240C, strain hsp82, active compounds read low 0.952 | [8] 1.05
